UGM FP inh: Mtb UDP-galactopyranose mutase inhibition; P9WIQ1; purified UGM, fluorescence polarization probe displacement; inhibition, % at 10 µM; actives 0.06% (n = 320,000); AID 504406; in the data active = inhibition above about 10%, passing the limit was not always enough
Mtb FBA inh: inhibitors of M. tuberculosis fructose-bisphosphate aldolase | inhibition, % at 1 µM | AID 588726 | purified M. tuberculosis FBA, fluorescence read-out | actives 2.3% (n = 360,000); in the data active = inhibition above about 27%;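 also: 0% = vehicle and 100% = reference inhibitor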
GDH-TPI inh: inhibits GDH-TPI coupling enzymes, artifact for Mtb FBA screen; GDH-TPI coupled enzyme counterscreen, NADH absorbance; inhibition, % at 4.8 µM; actives 1.2% (n = 360,000); in the data active = inhibition above about 30%;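 also: 0% = DMSO wells and 100% = wells lacking the enzyme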
Mtb betalactam: beta-lactam sensitization of Mtb H37Rv; M. tuberculosis H37Rv growth with meropenem, percent inhibition; inhibition, % at 25 µM; actives 0.27% (n = 330,000); AID 434955; call rule not given here;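 also: growth measured after seven days incubation then overnight dye step; 0% = bacteria only wells and 100% = bacteria with antibiotic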
RecA intein inh: blocks M. tuberculosis RecA intein splicing; inhibition, % (no concentration beside the values); P9WHJ3; actives 0.75% (n = 290,000); cell-free RecA intein splicing, fluorescence; AID 2221; in the data active = inhibition above about 30%;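 also: 0% = vehicle wells and 100% = reference inhibitor control wells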
Target sequence (P9WHJ3 whole entry, looked up): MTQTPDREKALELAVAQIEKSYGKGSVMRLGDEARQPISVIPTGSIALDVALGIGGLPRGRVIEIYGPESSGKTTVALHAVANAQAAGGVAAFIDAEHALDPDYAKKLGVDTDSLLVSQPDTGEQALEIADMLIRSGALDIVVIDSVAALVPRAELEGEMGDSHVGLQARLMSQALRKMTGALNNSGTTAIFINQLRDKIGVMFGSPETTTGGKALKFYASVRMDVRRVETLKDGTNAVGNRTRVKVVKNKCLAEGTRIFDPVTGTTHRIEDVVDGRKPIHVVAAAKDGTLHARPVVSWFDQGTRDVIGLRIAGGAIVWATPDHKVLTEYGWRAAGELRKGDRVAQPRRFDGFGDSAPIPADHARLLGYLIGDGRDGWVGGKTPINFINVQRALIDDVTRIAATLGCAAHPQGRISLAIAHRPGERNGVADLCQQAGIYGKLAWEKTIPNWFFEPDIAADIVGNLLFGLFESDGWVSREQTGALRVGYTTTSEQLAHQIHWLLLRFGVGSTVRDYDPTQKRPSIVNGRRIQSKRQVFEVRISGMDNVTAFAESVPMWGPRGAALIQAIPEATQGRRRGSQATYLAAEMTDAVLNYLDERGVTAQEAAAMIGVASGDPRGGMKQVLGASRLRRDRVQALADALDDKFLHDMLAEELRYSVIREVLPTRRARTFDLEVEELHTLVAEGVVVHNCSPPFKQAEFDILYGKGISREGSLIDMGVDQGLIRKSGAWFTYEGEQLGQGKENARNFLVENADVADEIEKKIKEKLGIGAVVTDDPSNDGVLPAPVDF
Rv3671c inh: inhibitors of M. tuberculosis serine protease Rv3671c | P9WHR9 | inhibition, % at 5.96 µM | actives 0.048% (n = 320,000) | AID 2606; in the data active = inhibition above about 38%;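 also: extracellular domain of Rv3671c used as enzyme; 0% = enzyme with DMSO and 100% = no enzyme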
Active calls of the source: *; i = inactive; ? = inconclusive; . = not tested or not shown; + = active, no number. Hits are enriched below; roughly 4% of the tested compounds scored in any of these assays.

SMILES	UGM FP inh	Mtb FBA inh	GDH-TPI inh	Mtb betalactam	RecA intein inh	Rv3671c inh
COc1cc(C(C#N)N2CCC(c3ccccc3)=N2)ccc1O (stereo unspecified)	2.0	0.5	36.2*	-7.8	0.8	-7.1
Cc1c(C)c2c(OCC(=O)N3CCC(C(=O)O)CC3)cc3c(c2oc1=O)CCC(C)(C)O3	-0.5	+	36.3*	6.7	-0.7	4.8
CC(=O)C1=C(O)C(=O)N(c2ccc(O)cc2)C1c1cccc([N+](=O)[O-])c1 (stereo unspecified)	-0.1	1.8	31.6*	-1.5	-0.7	4.0
CCc1cc2c(=O)c(-c3nc4ccccc4n3C)coc2c(CN2CCCC(C)C2)c1O (stereo unspecified)	-1.3	11.4	34.0*	?	-4.2	-11.1
O=C1c2cc([N+](=O)[O-])ccc2-c2ncccc21	1.4	-0.3	8.8	-4.6	46.3*	-4.6
C[n+]1ccccc1/C=C/c1ccc(F)c(F)c1	0.9	-0.6	35.3*	3.4	2.7	5.9
CCC(Cc1ccccc1)NC(=O)CCNS(=O)(=O)c1cc(Br)cnc1N (stereo unspecified)	0.4	3.3	8.6	0.9	-2.6	3.7
Cn1c(SCC(=O)NCCc2ccccc2)ncc(C(=O)Nc2ccc(F)cc2)c1=O	-1.8	-0.9	-4.1	-0.1	3.0	0.7
CN1CCN(S(=O)(=O)c2ccc(N(C)Cc3cccc(F)c3)nc2)CC1	0.7	6.7	2.5	-10.6	.	-7.5
O=C(c1cc(-c2ccncc2)nc2ccccc12)N1CCCC(C(F)(F)F)C1 (stereo unspecified)	.	-0.4	7.3	.	.	.
CCOC(=O)/C(=N\Nc1ccccc1)P(=O)(c1ccccc1)c1ccccc1	-0.3	1.7	51.0*	-0.5	8.5	6.4
CC1=CS/C(=C(/C#N)C(=O)NCc2ccco2)N1c1ccccc1	1.7	-0.5	51.4*	-5.9	-4.8	2.3
COc1ccccc1C(=O)NC(=O)CSc1nnnn1C	0.8	2.1	-2.2	-3.2	.	-4.9
CS(=O)(=O)N(CC(=O)N1CCOCC1)c1cc(Cl)ccc1Cl	0.5	-3.9	-0.5	-2.3	0.4	-4.1
Cc1ccc(NC(=O)c2cc(S(=O)(=O)N3CCCCC3)ccc2N2CCOCC2)c(C)c1	.	-2.2	5.4	.	.	.
COc1ccc(NC(=O)CCNS(=O)(=O)c2cccc3nonc23)cc1	4.1	-5.5	8.8	28.0	-0.7	7.1
COC(=O)Cc1c(C)c2ccc(OCC(=O)N3CCOCC3)cc2oc1=O	-1.7	123.3*	26.1	3.1	0.8	10.4
CCc1ccc(N2CN=c3s/c(=C\c4ccccc4)c(=O)n3C2)cc1	-1.1	-0.2	35.2*	94.0	0.4	1.3
C/C=C(/C)C(=O)O[C@@H]1c2c(ccc3ccc(=O)oc23)O[C@@H]1C(C)(C)OC(=O)/C(C)=C\C	0.3	11.4	6.7	-19.8	4.4	-19.1
CSc1nc(COC(=O)NC(C)C)c(COC(=O)NC(C)C)n1Cc1ccccc1	.	1.6	.	.	.	.
CCc1cc2cc(C)ccc2nc1SCC(=O)N1CCN(C(=O)c2ccco2)CC1	1.3	0.4	11.8	8.3	.	2.3
COc1cc(/C=N/NC(=O)C(Cc2c[nH]c3ccccc23)NC(=O)OCC(C)C)cc([N+](=O)[O-])c1O (stereo unspecified)	-2.3	-7.3	33.0*	2.0	0.9	9.5
N#CCc1ccc(NC(=O)/C=C/c2ccc([N+](=O)[O-])o2)cc1	.	-1.1	34.1*	.	7.6	.
CCCCN1Cc2c(nc3cc(-c4ccco4)[nH]n3c2=O)C1=O	-2.2	142.5*	6.1	34.0	.	17.1
COc1ccc(COc2cc(-c3cccc(OC)c3)nc3ccc(N)cc23)cc1	-1.4	53.8*	4.4	72.8	-145.9	-3.8
SMILES	UGM FP inh	Mtb FBA inh	GDH-TPI inh	Mtb betalactam	RecA intein inh	Rv3671c inh
C[C@@H]1CN([C@H](C)CO)C(=O)c2cc(Br)cnc2O[C@@H]1CN(C)C(=O)c1cccc(F)c1	.	-1.3	9.3	.	.	.
CCOC(=O)C1=C(c2ccccc2)OC(N)=C(C#N)C1c1cccs1 (stereo unspecified)	-4.5	-0.7	9.5	-2.6	-0.2	4.0
O=C(N/N=C/c1ccc2c(c1)OCO2)c1ccccn1	0.0	-2.2	41.2*	95.4	-2.2	-4.7
COc1cccc(-c2cc3c(=O)n(-c4ccccc4)c(=S)[nH]c3s2)c1	0.7	4.0	38.2*	-7.6	-0.2	1.1
CCNC(=O)c1sc(=S)n(CC)c1N	-0.2	-1.7	31.8*	-15.6	-6.0	-7.6
Cc1onc(-c2ccccc2)c1C(=O)N(C)CC(=O)Nc1ccc(F)c(F)c1F	-3.5	1.0	1.9	-2.0	.	-1.4
Oc1c(Br)cc(/C=N/n2c(-c3ccccc3)n[nH]c2=S)cc1Br	-0.7	-0.5	31.0*	-0.8	0.6	.
CCOC(=O)c1cc2c(=O)n3ccccc3nc2n(CCOC)c1=NC(=O)c1ccncc1	-2.3	185.9*	9.9	4.7	-108.1	-12.3
CCC(NC(=O)OCc1ccccc1)C(=O)Oc1ccc2ccc(=O)oc2c1 (stereo unspecified)	-2.3	+	20.2	33.6	-39.0	3.3
O=C(O)c1cccc(-n2c(/C=C/c3ccccc3)nc3ccccc3c2=O)c1	1.9	0.9	32.2*	6.2	1.8	-14.5
COCCn1c(=N)c(C(=O)NCc2ccco2)cc2c(=O)n3cc(C)ccc3nc21	2.1	148.8*	4.5	-0.1	-242.4	5.1
CCCCN1CC(N2CCCCC2)CS1(=O)=O (stereo unspecified)	.	-0.1	.	.	.	.
O=C(O)c1ccc(/C=C/c2nc3ccccc3c(=O)n2-c2ccc(Br)cc2)cc1	-2.0	-3.5	38.9*	4.1	2.8	0.2
COc1ccccc1N=NNc1ccc(S(=O)(=O)NC(C)=O)cc1	.	-3.6	.	.	.	.
Cc1c(Cl)c(C(=O)N2CCCCCC2)nn1C	-0.1	2.1	2.7	-1.6	-0.2	3.5
CC(=O)c1ccc(N2CCN(C(=O)CCCn3c(=S)[nH]c4cc5c(cc4c3=O)OCO5)CC2)cc1	-1.1	-0.3	34.7*	-4.5	.	-7.4
CCCCn1c(=O)[nH]c(=O)c2c(C(=O)OCC)cc(-c3ccc(OC(F)F)cc3)nc21	-2.4	16.9	-1.9	4.7	0.2	-2.3
COC(=O)c1ccc(-c2nc3ccccc3[nH]2)cc1	0.9	+	19.3	-7.3	5.3	-7.0
COc1ccc(/C=N/NC(=S)Nc2c(C)n(C)n(-c3ccccc3)c2=O)cc1OC	1.9	-0.6	27.6	-3.0	-1.5	2.4
c1ccc(Cn2c(-c3ccco3)nc3nc4ccccc4nc32)cc1	0.9	+	20.5	-6.2	-13.5	-20.0
CCCS(=O)(=O)NC(=O)C1(C)CCCN(C(=O)c2cncc(Br)c2)C1 (stereo unspecified)	.	0.5	-3.5	.	.	.
CCc1cc2c(CN3CCN(CC)CC3)cc(=O)oc2cc1O	-0.4	+	15.8	-0.9	-380.7	5.2
Cc1ccc2nc3c(cc(C(=O)NCC4CCCO4)c(=N)n3CCCOC(C)C)c(=O)n2c1 (stereo unspecified)	.	+	-8.4	6.5	i	-13.8
COc1ccc(/C=N/NC(=O)c2cc3cc(OC)c(OC)cc3[nH]2)cc1	-1.8	3.6	42.1*	3.7	-10.2	13.5
Cn1c(=O)[nH]c(=O)c2c1nc(N/N=C/c1cccnc1)n2Cc1ccc(Cl)cc1	-5.6	2.3	-1.5	6.7	.	1.9
CCc1cc(C(=O)OC)c(NC(=O)CSc2nccn2C)s1	2.0	-0.1	10.9	0.2	2.6	7.3
Cc1ccc(NC(=O)NCc2ccccn2)c(C)c1	-2.1	0.9	6.5	-2.3	-1.5	.
